Assay [1] has as its target Cell division control protein 42 homolog (Homo sapiens) (UniProt P60953). Briefly: activated mutant Cdc42 GTP-binding inhibitors, dose response, biochemical, multiplex bead flow cytometry, Bodipy-FL-GTP (AID 1333).
Assay [2] shares this target. Nature of the assay: wildtype Cdc42 GTP-binding inhibitors, dose response, biochemical, multiplex bead flow cytometry, Bodipy-FL-GTP (AID 1334;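 active means fitted half-maximal concentration within the tested range, moderate curve steepness, significant signal drop, and little compound fluorescence or bead-linkage interference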). The settings on record: bead-based flow cytometry, Bodipy-FL-GTP binding to GST-Cdc42; at 100 µM (top of the series) unless noted. (In flow cytometry, cells or beads pass a laser one at a time.)
The target in assay [3] is GTPase HRas (Homo sapiens) (UniProt P01112). Nature of the assay: inhibitors of GTP binding to wildtype Ras, dose response, biochemical, multiplex bead flow cytometry (AID 1335;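 active means fitted half-maximal concentration within 10 nM to 100 µM, steepness 0.5 to 2, significant signal drop, low assay interference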). The following applies: bead-based flow cytometry, Bodipy-GTP binding to GST-Ras; at 100 µM (top of the series) unless noted.
Assay [4] deals with Ras-related protein Rab-7a (dog), GTP binding. Nature of the assay: Rab7 GTP binding inhibitors, potency, dose response, biochemical, wildtype, multiplex bead flow cytometry (AID 1336; call rule not given here).
In assay [5] the target is Ras-related C3 botulinum toxin substrate 1 (Homo sapiens) (UniProt P63000). Nature of the assay: wildtype Rac1 GTP binding inhibitors, dose response, biochemical, multiplex bead flow cytometry (AID 1340;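 active means dose curve with midpoint inside tested range, moderate steepness, plateau gap beyond fit error, low compound glow and bead-link interference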). The settings on record: GST-Rac1 beads, Bodipy-FL-GTP binding; at 100 µM (top of the series) unless noted.
Assay [6] concerns the target GTPase HRas (Homo sapiens) (UniProt P01112). Nature of the assay: activated Ras mutant GTP binding inhibitors, dose response, biochemical, multiplex bead flow cytometry (AID 1341;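 active means dose-response curve with midpoint inside the tested range, moderate steepness, significant amplitude and little compound fluorescence or bead-attachment interference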;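 further: GST-tagged constitutively activated Ras mutant immobilized on beads and multiplexed with other GTPases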).

For part of these data: Potency and affinity values are given separately. The source made the active and inactive calls.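 How the source made its calls, unless noted: active means fitted half-maximal concentration within the tested dose range, moderate curve steepness, a statistically real signal drop, and little compound fluorescence or tag-binding interference; inactive means the rest.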

Chain of GTPase HRas (Homo sapiens) (P01112 whole entry, looked up): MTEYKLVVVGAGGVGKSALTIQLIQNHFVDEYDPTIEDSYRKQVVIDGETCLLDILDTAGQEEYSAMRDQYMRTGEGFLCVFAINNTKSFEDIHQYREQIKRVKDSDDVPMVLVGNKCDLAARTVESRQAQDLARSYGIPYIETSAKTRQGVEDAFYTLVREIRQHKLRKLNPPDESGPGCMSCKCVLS
Chain of Cell division control protein 42 homolog (Homo sapiens) (P60953 whole entry, looked up): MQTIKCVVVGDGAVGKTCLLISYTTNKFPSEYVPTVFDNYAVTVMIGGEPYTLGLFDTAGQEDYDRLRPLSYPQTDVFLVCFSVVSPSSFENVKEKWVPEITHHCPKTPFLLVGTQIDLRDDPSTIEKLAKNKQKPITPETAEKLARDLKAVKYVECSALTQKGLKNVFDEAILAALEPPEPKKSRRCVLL

Take `Cc1cc2ccccn2c1C(=O)c1ccc(Cl)c([N+](=O)[O-])c1`: the call in assay [1], in assay [4] and in assay [6] was inactive. Further, in assay [2], the fluorescence, percent of control (lower = inhibition) is 38.8%. Moreover, the GTP binding, percent of control in assay [3] came to 86.1%. Also, the GTP binding signal, raw median fluorescence (lower = inhibition) (MCF (arbitrary fluorescence units)) in assay [5] came to 216.

Take `COc1cccc(/C=C2\SC(=S)N(NC(=O)c3ccncc3)C2=O)c1`: the result in assay [1], in assay [4] and in assay [6] was inactive. In assay [2], this compound registered a fluorescence, percent of control (lower = inhibition) of 26.6%. Moreover, the GTP binding, percent of control in assay [3] was determined as 63.7%. Further, in assay [5], the GTP binding signal, raw median fluorescence (lower = inhibition) (MCF (arbitrary fluorescence units)) worked out at 116.

`COc1ccc(CC(=O)Nc2ccc(C(=O)Nc3nccs3)cc2)cc1OC`: the result in assay [1], in assay [4] and in assay [6] was inactive. The fluorescence, percent of control (lower = inhibition) in assay [2] was 36.7%. In assay [3], the GTP binding, percent of control is 75.2%. Also, the GTP binding signal, raw median fluorescence (lower = inhibition) (MCF (arbitrary fluorescence units)) in assay [5] came to 163.

As to `Cc1cc(C)n2nc(SCCOc3ccccc3)nc2n1`, the compound was called inactive in assay [1], in assay [4] and in assay [6]. In addition, the fluorescence, percent of control (lower = inhibition) in assay [2] is 31.1%. The GTP binding, percent of control in assay [3] is 71.1%. For the same compound, in assay [5], the GTP binding signal, raw median fluorescence (lower = inhibition) (MCF (arbitrary fluorescence units)) was determined as 183.

As for `O=C(O)COc1ccccc1/C=N/NC(=O)c1cc(-c2ccc(F)cc2)nc2ccccc12`, the call in assay [1], in assay [4] and in assay [6] was inactive. Besides, in assay [2], the fluorescence, percent of control (lower = inhibition) is 30.7%. Further, the GTP binding, percent of control in assay [3] was determined as 80.5%. In assay [5], this compound displayed a GTP binding signal, raw median fluorescence (lower = inhibition) (MCF (arbitrary fluorescence units)) of 177.

`Nc1nonc1-c1nc2ccccc2n1CC(=O)N/N=C/c1ccc(-c2ccccc2C(=O)O)o1`: the result in assay [1], in assay [4] and in assay [6] was inactive. Also, the fluorescence, percent of control (lower = inhibition) in assay [2] worked out at 30.6%. The GTP binding, percent of control in assay [3] came to 68.4%. This compound also registered a GTP binding signal, raw median fluorescence (lower = inhibition) (MCF (arbitrary fluorescence units)) in assay [5] of 133.

On to `COc1ccc(C(=O)Nn2c(SCC(=O)c3ccccc3)nc3ccccc3c2=O)cc1`, for which the call in assay [1], in assay [4] and in assay [6] was inactive. In assay [2], this compound displayed a fluorescence, percent of control (lower = inhibition) of 71.5%. In assay [3], the GTP binding, percent of control turned out to be 119%. The same compound yielded a GTP binding signal, raw median fluorescence (lower = inhibition) (MCF (arbitrary fluorescence units)) in assay [5] of 135.

Take `CC(=O)Nc1ccc(N2C(=O)c3ccc(C(=O)Nc4nnc(SCc5ccc(F)cc5)s4)cc3C2=O)cc1`: the result in assay [1], in assay [4] and in assay [6] was inactive. In assay [2], this compound displayed a fluorescence, percent of control (lower = inhibition) of 43.1%. For the same compound, the GTP binding, percent of control in assay [3] is 92.1%. Moreover, in assay [5], the GTP binding signal, raw median fluorescence (lower = inhibition) (MCF (arbitrary fluorescence units)) was 253.

With `O=c1c2ccccc2nc2ccc(NCc3cccs3)nn12`, the compound was classed as inactive in assay [1], in assay [4] and in assay [6]. Besides, in assay [2], the fluorescence, percent of control (lower = inhibition) was found to be 33.1%. The same compound came in with a GTP binding, percent of control in assay [3] of 76.2%. Further, the GTP binding signal, raw median fluorescence (lower = inhibition) (MCF (arbitrary fluorescence units)) in assay [5] came to 195.

Turning to `O=C(C#Cc1ccccc1F)c1ccc([N+](=O)[O-])cc1`, the compound was classed as inactive in assay [1], in assay [4] and in assay [6]. In assay [2], this compound registered a fluorescence, percent of control (lower = inhibition) of 49.8%. In assay [3], this compound gave a GTP binding, percent of control of 179%. Further, the GTP binding signal, raw median fluorescence (lower = inhibition) (MCF (arbitrary fluorescence units)) in assay [5] was 104.

Turning to `Cc1ccc(C)c(OCc2ccc(C(=O)O)o2)c1`, the compound was called inactive in assay [1], in assay [4] and in assay [6]. Also, in assay [2], the fluorescence, percent of control (lower = inhibition) was found to be 63.2%. The compound further came in with a GTP binding, percent of control in assay [3] of 87.7%. In assay [5], the GTP binding signal, raw median fluorescence (lower = inhibition) (MCF (arbitrary fluorescence units)) worked out at 39.9.

Consider `S=C(NCCc1ccccc1)N1CCn2cccc2C1c1cccnc1` (stereo unspecified), for which the result in assay [1], in assay [4] and in assay [6] was inactive. The same compound registered a fluorescence, percent of control (lower = inhibition) in assay [2] of 28%. The compound further showed a GTP binding, percent of control in assay [3] of 63.3%. The compound also came in with a GTP binding signal, raw median fluorescence (lower = inhibition) (MCF (arbitrary fluorescence units)) in assay [5] of 227.

For the compound `Cc1[nH]c2ccccc2c1C(=O)CNc1nccs1`, the result in assay [1], in assay [4] and in assay [6] was inactive. The fluorescence, percent of control (lower = inhibition) in assay [2] worked out at 50.6%. Besides, in assay [3], the GTP binding, percent of control is 58%. This compound returned a GTP binding signal, raw median fluorescence (lower = inhibition) (MCF (arbitrary fluorescence units)) in assay [5] of 0.

For `O=S(=O)(Nc1ncn[nH]1)c1ccc2ccccc2c1`, the call in assay [1], in assay [4] and in assay [6] was inactive. The fluorescence, percent of control (lower = inhibition) in assay [2] came out at 62.3%. Further, the GTP binding, percent of control in assay [3] was 70.5%. Further, in assay [5], the GTP binding signal, raw median fluorescence (lower = inhibition) (MCF (arbitrary fluorescence units)) turned out to be 224.

With `Cc1cc(C)n2nc(SCCOc3ccccc3F)nc2n1`, the call in assay [1], in assay [4] and in assay [6] was inactive. Also, the fluorescence, percent of control (lower = inhibition) in assay [2] was determined as 34.1%. In addition, the GTP binding, percent of control in assay [3] was 72.5%. Besides, the GTP binding signal, raw median fluorescence (lower = inhibition) (MCF (arbitrary fluorescence units)) in assay [5] was 144.

For the compound `C=C(C)COc1ccc(-c2n[nH]c(C)c2-c2ccc(Br)cc2)c(O)c1`, the call in assay [1], in assay [4] and in assay [6] was inactive. The compound further came in with a fluorescence, percent of control (lower = inhibition) in assay [2] of 32.9%. This compound had a GTP binding, percent of control in assay [3] of 78.5%. The compound further returned a GTP binding signal, raw median fluorescence (lower = inhibition) (MCF (arbitrary fluorescence units)) in assay [5] of 265.

The values are drawn from PubChem BioAssay.
